Source: PubChem
In the library only some 15% were active in any assay of this set; here they are far more common.
Pf growth 96h = P. falciparum growth inhibition at 96 hours. P. falciparum luciferase reporter growth, 96 h. Potency, µM (doses to about 28.7 µM), without a hit: top-dose activity change, negative = inhibition, hits mostly inhibitors. actives 6.9% (n = 320,000). AID 504834; also: potency is read from the fitted curve at half-maximal effect; % is scaled to controls: 0 for no effect and ±100 for the full control effect
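Infected RBCs, 2% Hct / 0.05% parasitemia final; luciferase-reporter P. falciparum; cpd 96 h, 37 C, 5% CO2; luciferase detection reagent; luminescence.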
Pf growth 48h = P. falciparum growth inhibition at 48 hours (one generation); Potency, µM (titrated, usually from 28.7 µM), inactives show at the top dose activity change, negative = inhibition, hits mostly inhibitors; P. falciparum luciferase growth in erythrocytes, 48 h; actives 5.9% (n = 310,000); also: potency is read from the fitted curve at half-maximal effect; % is scaled to controls: 0 for no effect and ±100 for the full control effect
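In quantitative HTS format, infected erythrocytes bearing luciferase-reporter parasites were treated for a single generation at 37 C. Luminescence after adding detection reagent served as the growth measure.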
SARS PLpro yeast = blocks SARS-CoV papain-like protease in a yeast assay; S. cerevisiae expressing SARS-CoV PLpro, growth rescue; Potency, µM (highest dose often 32.9 µM), inactives show at the highest dose activity, positive = growth rescue, usual class: activators; actives 0.19% (n = 330,000); AID 485353; calls by dose curve; also: potency is read from the fitted curve at half-maximal effect; 0% is about no effect; nearly all actives have a fitted effect of over 55% in size
HCMV antiviral = inhibitors of human cytomegalovirus | HFF cells, HCMV-luciferase reporter, 72 h; hits give low values | activity change, negative = inhibition, % at 57.5 µM | actives 4.5% (n = 410,000) | AID 1259415; in the data active = activity change below about -60%; inconclusive = no clear call, values can overlap the other calls; inactive = above about -39%; also: % is scaled to controls: 0 for no effect and ±100 for the full control effect
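Human foreskin fibroblasts infected with luciferase-reporter HCMV at MOI 1 PFU/cell, compounds at two doses. Luciferase measured 72 h post infection; normalized to buffer-only basal and Salinomycin (10uM) controls.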
HCV inh = inhibitors of hepatitis C virus infection. actives 3.4% (n = 340,000). Potency, µM (series often up to 41.8 µM), for inactives: at the top dose activity change, negative = inhibition, actives largely listed as inhibitors. Huh7.5.1 HCVcc-Cre infection, luciferase reporter, 44 h. AID 651820; also: potency is read from the fitted curve at half-maximal effect; % is scaled to controls: 0 for no effect and ±100 for the full control effect
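HCVcc-Cre virus at an moi near 0.5 was added right after compound to cells cultured 4 h from seeding (1,000 cells/well). Luciferase activity was determined 44 h later, 15 min after substrate addition at RT.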
Sm TGR block = inhibitors of Schistosoma mansoni thioredoxin glutathione reductase. AID 485364. purified TGR, DTNB reduction, TNB absorbance 405 nm. actives 3% (n = 360,000). Potency, µM (top dose mostly 114 µM), without a hit: at the highest dose activity change, negative = inhibition, hits mostly inhibitors. Q962Y6; also: potency is read from the fitted curve at half-maximal effect; % is scaled to controls: 0 for no effect and ±100 for the full control effect; nearly all actives have a fitted effect of over 60% in size
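First, TGR (20 nM dispensed) and NADPH were mixed with compound. Second, a 15 min room-temperature incubation followed. Third, further NADPH and then DTNB were added to start the reaction. Finally, TNB absorbance was monitored kinetically.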
The depositor's hits bear a star; ? = inconclusive; nt = no result given; ! = not confirmed by another sample; [ ] = remark or other dose. Unless noted, calls follow the shape of the dose curve; as a rule, active = well fitted curve in the direction sought with a large enough effect; inconclusive = small, poorly fitted or top-dose-only effect, or another doubt; inactive = no such curve, though single readings can be large; an effect the other way counts as inactive or inconclusive.

SMILES	Pf growth 96h	Pf growth 48h	SARS PLpro yeast	HCMV antiviral	HCV inh	Sm TGR block
CCOC(=O)c1cc2c(=O)n3ccccc3nc2n(Cc2ccco2)c1=NC(=O)c1cccnc1	?	?	3%	-16	2%	22µM*
CC1=C/C(=N\N=C2\NC(=O)C(CC(=O)Nc3ccccc3F)S2)CC(C)(C)C1 (stereo unspecified)	0%	-16%	-3%	-65*	7%	4%
CCOCCCNC(=S)N1CCN(c2nc(-c3ccccc3)cs2)CC1	-24%	-25%	-1%	-86*	10µM*	3%
O=c1[nH]cnc2scc(-c3ccccc3)c12	-20%	2.6µM*	1%	-34	8%	8%
COc1ccc(Nc2cc3c(cn2)nc(-c2ccc(OC)c(OC)c2)n3C)cn1	nt	nt	nt	21	nt	nt
Cc1cc(C)n2nc(SCC(=O)Nc3ccccc3)nc2n1	?	17%	0%	-63*!	1%	2%
CCc1cccc(C)c1NC(=O)c1cnn(-c2ccc(OC)cc2)c1C1CCN(C(=O)OC(C)(C)C)CC1	nt	nt	nt	?	nt	2%
Cn1c(=O)n(CCOc2ccccc2Cl)c2ccccc21	18%	?	-8%	9	5%	-1%
CS(=O)(=O)N(Cc1ccc(Cl)cc1)c1ccc(C(=O)N/N=C/c2cc3ccccc3nc2Cl)cc1	16%	10%	-4%	-38	?	-20%
COc1ccccc1OCC(=O)/C=C1/N(C)c2ccccc2C1(C)C	?	?	1%	21	10µM*	1%
S=C(Nc1ccc(-c2nc3ccccc3[nH]2)cc1)Nc1cccnc1	-55%	?	-8%	-22	?	11µM*
COc1ccc(NC(=O)c2ccccc2NC(=O)C2CCCCC2C(=O)O)cc1 (stereo unspecified)	nt	nt	nt	75	8%	nt
O=C(Nc1ccccc1)c1ccc(Br)c(S(=O)(=O)Nc2ccccn2)c1	-21%	10%	1%	-31	20%	11%
C[N+]1(CCCOC(=O)C2(c3ccccc3)CCCC2)CCOCC1	?	12µM*	-7%	-27	6%	1%
COc1ccc(C(=O)Nc2cccc(/C=C/c3nc4ccccc4c(=O)[nH]3)c2)cc1	72%	38%	-3%	-84*	1.3µM*	10%
COc1ccc(Nc2nc(N3CCCCC3)nc(N3CCCCC3)n2)c(OC)c1	-8%	14%	2%	-16	13%	0%
COCCn1c(SCC(=O)N2CCCC2=O)nnc1-c1ccncc1	nt	nt	nt	-20	nt	nt
O=[N+]([O-])c1ccc(Oc2ccc(S(=O)(=O)N3CCOCC3)cc2)cc1	?	0%	-3%	?	11µM*	-3%
CCOC(=O)/C(C(C)=O)=C1/OC(=O)c2ccccc21	31%	nt	6%[6.58 µM]	-32	-7%	11µM*
NC(=S)N/N=C/c1ccc(OC(=O)c2cccnc2)cc1	?	13%	8%	0	7%	4%
O=S(=O)(NCC(c1ccc2c(c1)OCO2)N1CCOCC1)c1ccccc1 (stereo unspecified)	-1%	2%	4%	-19	23%	-3%
CCc1ccc2c(c1)c(=O)c(C(=O)c1ccc(C)cc1)cn2CC(=O)Nc1ccc2c(c1)OCCO2	nt	nt	nt	-13	nt	0%
O=C(CCc1c[nH]c2ccccc12)N/N=C/c1ccc2c(c1)OCO2	0%	14%	0%	-14	13µM*	nt
